According to PMC5540273 (PLoS ONE, 2017):
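Further: KINOMEscan kinase panel screen.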

The molecules below were run on T1, ADCK3. Conditions: concentration: 1 μM, replicates: in singlicate; n = 1.
T1 construct: gene CABC1
In the case of `CCn1c(-c2nonc2N)nc2c(-c3ccccc3)ncc(OCCCN)c21.O=C(O)C(F)(F)F.O=C(O)C(F)(F)F` [GSK260205], the “%Inh” value is reported as 46%.
For `COc1ccc(C)c(Nc2ccnc(Nc3ccc(-c4cnc[nH]4)cc3)n2)c1.Cl` [GW784041], the “%Inh” value was 40%.
`CN(c1ccc(F)c(NC(=O)c2cccc(OC(C)(C)C#N)c2Cl)c1)c1ccc2nc(NC(=O)C3CC3)sc2n1` was tested, and the “%Inh” value was 0%.
